# Bioassay records (PubChem)
# D3 ag: activates the human D3 dopamine receptor; P35462; D3R DiscoveRx beta-arrestin cells, luminescence, 90 min; max activation, %; actives 0.58% (n = 410,000); AID 652048; in the data active means max activation above about 30%; further: 0% is about no effect
# Target sequence (P35462 whole entry, looked up): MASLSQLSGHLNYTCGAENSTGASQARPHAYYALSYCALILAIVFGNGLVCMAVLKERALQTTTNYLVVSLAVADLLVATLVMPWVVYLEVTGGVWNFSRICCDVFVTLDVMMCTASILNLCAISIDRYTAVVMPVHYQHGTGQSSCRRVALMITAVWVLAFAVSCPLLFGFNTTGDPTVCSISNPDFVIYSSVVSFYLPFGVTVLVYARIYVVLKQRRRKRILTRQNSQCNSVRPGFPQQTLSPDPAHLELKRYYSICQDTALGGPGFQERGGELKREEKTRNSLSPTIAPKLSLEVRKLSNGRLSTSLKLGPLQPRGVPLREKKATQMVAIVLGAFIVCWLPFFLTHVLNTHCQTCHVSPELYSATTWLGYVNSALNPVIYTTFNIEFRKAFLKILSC
#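 Cells at 1500/well, incubated overnight, then treated with pinned compounds (dopamine as control) for 90 min at 37 degrees C. DiscoveRx reagent added for 30 - 60 minutes at room temperature; luminescence read.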
# D3 antag: blocks the human D3 dopamine receptor. D3R cells, DiscoveRx beta-arrestin luminescence, antagonist mode; active compounds read low. max response, negative = inhibition, %. actives 2.5% (n = 360,000); in the data active means max response below about -50%; inconclusive means no clear call, values can overlap the other calls; further: on the % scale 0 is the no-effect control and ±100 the full control effect
#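 Cells plated overnight at 1500 cells/well, then exposed to library compounds with dopamine controls for 90 minutes at 37 degrees C. DiscoveRx reagent added for 30–60 minutes at room temperature; luminescence read, quantitative HTS format.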
# a7 integrin act: activators of alpha7 integrin expression for muscular dystrophy | alpha7betagal myoblasts, beta-gal FDG fluorescence, 48 h | Potency, µM (top dose mostly 38.3 µM), without a hit: top-dose activation, hits mostly activators | actives 0.064% (n = 350,000) | AID 624291; active means well fitted activation curve with a large enough effect; inconclusive means small, poorly fitted or top-dose-only effect; inactive means no such curve, though single readings can be large or run the other way;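 further: potency means the concentration at half of the fitted maximal effect; 100% = response of the positive control SU9516; nearly all actives have a fitted effect of over 60% in size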
#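 alpha7betagal+/- myoblasts (passage 13, 250/well) treated 48 h at 37C with compounds at 1:260 dilution of DMSO stock. Lysed, then beta-galactosidase activity read as FDG fluorescence (ex 480/em 540) after 30 min, with pre-read for autofluorescence.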
# Active calls of the source: *; ? = inconclusive; . = no result shown; [ ] = dose if it differs, or a comment. Hits are enriched below; roughly 2.9% of the tested compounds scored in any of these assays.
SMILES,D3 ag,D3 antag,a7 integrin act
CCOC(=O)c1ccc(Nc2cc(C)nc(-c3ccccc3O)n2)cc1,68*,49,7%
Cc1cccc(OCCCOc2cccc3cccnc23)c1C,5,-54*,-30%
O=C(Cc1csc(-c2ccccc2)n1)Nc1ccc(C(F)(F)F)cc1,-1,-56*,13%
O=C(CCCN1C(=O)/C(=C\c2cccs2)SC1=S)Nc1cc([N+](=O)[O-])ccc1O,-19,-90*,-14%
O=C(Nc1ccc(C(=O)NCCCN2CCN(c3ccccc3)CC2)cc1)C1=CSCCO1,-7,-73*,-28%
Nc1nc(CN2CCN(c3ccccc3)CC2)nc(N2CCCc3ccccc32)n1,6,?,-18%
COCCCNC(=O)Cn1nnc(-c2ccccc2NC(=O)c2ccc(F)cc2)n1,-4,-20,10%
COC(=O)c1ccccc1NC(=O)CSc1n[nH]c(C)n1,1,-18,14%
O=C(Cc1cccc2ccccc12)N/N=C/c1ccc2cccc(O)c2n1,-26,-56*,-51%
CCOC(=O)Nc1ccc2c(CN3CCC(C(=O)OC)CC3)cc(=O)oc2c1,14,-3,-32%
C[C@H]1COC(=O)[C@H](Cc2ccc(F)cc2)C/C=C\C[C@@H](CC(=O)N(CCO)Cc2ccccc2)C(=O)N1,-4,28,-5%
Cc1ccc(OCC(=O)Nc2nnc(S(=O)(=O)N3CCCCC3)s2)cc1,0,1,0%
Cc1nnc(NC(=O)CSc2nnc(CCNC(=O)c3ccccc3F)n2C)s1,4,1,11µM*
O=C1CC(NCc2ccccc2F)C(=O)N1c1ccccc1 (stereo not given),6,-29,3%
Cc1cc(C)c2c(-n3cccc3)c(C(=O)O)sc2n1,3,-7,-13%
NC(=O)CC(NC(=O)Cc1cccc2ccccc12)c1ccc(NCCOc2ccccc2)c([N+](=O)[O-])c1 (stereo not given),-31,-80*,-41%
COc1ccccc1Cn1c(CNS(=O)(=O)c2ccc(Cl)s2)nc2cccnc21,-4,.,.
COc1ccccc1CNCCS(=O)(=O)NCc1ccccc1,-38,?,6%
C[C@H]1COC(=O)[C@@H](NC(=O)OCC2c3ccccc3-c3ccccc32)C/C=C\C[C@H](CC(=O)NCCO)C(=O)N1,3,40,-21%
c1ccc(N2CCN(Cc3ccc4c(c3)OCO4)CC2)nc1,47*,?,22%
COc1cccc(CN2CCN(Cc3cccc4c3OCO4)CC2CCO)c1 (stereo not given),-10,?,-23%
CCOc1ccc(OCCOCCN2CCOCC2)cc1,-2,?,1%
COCCN1C[C@@H](CO)O[C@@H](n2cnc3c(N4CCN(C)CC4)ncnc32)C1,0,1,.
CC1CC(C)CN(CCCCOc2ccc([N+](=O)[O-])cc2)C1 (stereo not given),-12,-82*,-16%
Oc1ccc(F)c2cccnc12,-8,-15,4%
SMILES,D3 ag,D3 antag,a7 integrin act
O=C(N1CCOCC1)N1c2ccccc2Sc2ccccc21,-6,-77*,37%
COc1ccc(N2CCN(c3ncnc4scc(-c5ccc(C)cc5)c34)CC2)cc1,3,16,-48%
COc1ccc(C(=O)C2CCCN(C/C=C/c3ccccc3OC)C2)c(OC)c1 (stereo not given),-28,-72*,-36%
CCC(C)(C)n1nnnc1C(c1cc2ccc(OC)cc2[nH]c1=O)N1CCCCC1 (stereo not given),0,-23,-15%
COc1ccc(-c2ccc3oc(-c4ccsc4)cc3c2)cc1,-4,19,-5%
COc1ccccc1CC(O)CC1c2c(cc3c(c2OC)OCO3)CCN1C (stereo not given),-1,-4,0%
CCOc1cc(C(c2c(C)[nH]n(-c3ccccc3)c2=O)c2c(C)[nH]n(-c3ccccc3)c2=O)ccc1O,-15,.,.
O=C(CCCN1C(=O)[C@H]2CC=CC[C@H]2C1=O)NCc1nc(-c2ccccc2)no1,-5,4,20%
CCOc1cc(C2CC(=O)Nc3cc(C)c(C)cc32)ccc1O (stereo not given),3,-14,0%
c1ccc(-c2nc(-n3ccnc3)nc(-n3ccnc3)n2)cc1,5,28,-15%
CN/C(=C\[N+](=O)[O-])NCCSCc1ccc(CN(C)C)o1,16,0,.
CCCn1c(SCC(=O)c2cc(C)n(-c3cc(C)on3)c2C)n[nH]c1=O,31*,11,-28%
c1ccc2c(c1)OCC(CN1CCCCC1)O2 (stereo not given),-11,.,.
CCCNC(=O)c1cc(C2CCCCN2S(=O)(=O)c2ccc(F)cc2F)on1 (stereo not given),2,26,.
COc1ccc(CCNC(=O)c2cc(S(=O)(=O)N3CCOCC3)ccc2F)cc1,-5,-19,7%
CC1CCN(CCCCOc2ccccc2-c2ccccc2)CC1,-38,-99*,-20%
CCN(CC(=O)Nc1ccc(NC(C)=O)cc1)CC(=O)Nc1ccc(Cl)c(Cl)c1,-26,-60*,5%
CCN(CC)S(=O)(=O)c1ccc2c(c1)N(CC(=O)N(C)Cc1ccccc1)C(=O)CO2,-19,.,.
CCCCC(CC)CNC(=O)C(Cc1ccccc1)NS(=O)(=O)c1ccc2c(c1)CCC(=O)N2 (stereo not given),-4,-6,-11%
O=C(CCc1ccc(O)c(O)c1)NNC(=S)NCCc1ccccc1,59*,-13,18%
CC(=O)Nc1cc(-c2ccc(CO)cc2)cn2c(-c3ccc(F)cc3)cnc12,-5,-50*,.
OC(COCc1cccs1)CN1CCN(c2cccc(C(F)(F)F)c2)CC1 (stereo not given),-5,-55*,-25%
CC1CC(C)(C)NC(=S)N1CCC(=O)Nc1ccc2c(c1)OCCO2 (stereo not given),0,-15,-5%
CCOC(=O)N1C/C(=C\c2ccccc2)C(=O)/C(=C/c2ccccc2)C1,-3,-52*,10%
C=CCOC(=O)c1[nH]c2c(c1C)C(=O)CC(c1ccco1)C2 (stereo not given),-9,-26,0%
SMILES,D3 ag,D3 antag,a7 integrin act
CCNC(=O)NC(=O)COC(=O)c1ccccc1SCC(=O)NC(=O)NCC,3,-75*,-50%
O=C(NCCCN1CCOCC1)c1c(F)cccc1F,-5,-13,0%[7.66 µM]
O=C(Oc1cc2oc(=O)c3c(c2cc1Cl)CCCC3)c1cccs1,-3,-21,13%
C=CCn1c(N)cc(=O)nc1SC(C)C(=O)Nc1ccc(C(=O)OCC)cc1 (stereo not given),-3,5,21%
O=C(N/N=C\c1cn(-c2ccccc2)nc1-c1ccccc1)c1ccc(Br)o1,1,61,-41%
S=C(Nc1ccc(Br)cc1Cl)N1CCCC1,14,11,-9%
Fc1ccc(-n2cc(CNCCc3ccncc3)c(-c3ccccc3Cl)n2)cc1,-11,-1,8%
O=C(C[n+]1cc(Br)cc(Br)c1)c1ccc(-c2ccccc2)cc1,-2,-2,4%
Cc1cc(N2CCN(C(=O)Oc3ccc([N+](=O)[O-])cc3)CC2)c2ccccc2n1,1,6,.
COc1ccc(-c2noc(=O)n2Cc2ccc(F)cc2Cl)cc1,0,11,-2%
